Data taken from PubChem BioAssay AID624202 (National Center for Advancing Translational Sciences (NCATS), 2012).
About 4,000 (1.1%) of roughly 380,000 compounds were called active. Not shown: some 3% with an inconclusive outcome. The call rests on the fitted dose curve; in most records, active means well fitted activation curve with a large enough effect; inconclusive means small, poorly fitted or top-dose-only effect; inactive means no such curve, though single readings can be large or run the other way. The list comes from a sample in which actives are over-represented; it also holds similar structures and randomly drawn compounds. Entries that show only a call come without a potency.

Experiment: qHTS Assay to Identify Small Molecule Activators of BRCA1 Expression; further: nearly all actives have a fitted effect of over 80% in size
Details: MCF7-BRCA1-FFLuc reporter, luminescence, 48 h; series mostly up to 46.1 µM
Outline: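 Luminescence from a BRCA1-driven firefly luciferase in MCF7 cells was the read-out, taken 15 min after substrate addition following 48 h compound exposure at 37 °C. Data were normalized to a 10 microM genistein control and DMSO vehicle.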
Potency means the concentration at half of the fitted maximal effect.

Row | SMILES | Potency
1 | Cc1ccsc1/C=C1\SC(N2CCOCC2)=NC1=O | 11.2 µM (active)
2 | CCN1C(=O)/C(=C2\SC(N3CCCCC3)=NC2=O)c2ccccc21 | 10 µM (active)
3 | CCCCNC(=O)c1ccc2c(c1)NC(=O)C(C(C)C)N2 (stereo unspecified) | inactive
4 | CC(C)(C)C1CCC(NC(=O)c2cnn3c2NC(=C2CC2)C=C3C(F)F)CC1 (stereo unspecified) | inactive
5 | O=C(Nc1ccc(C(=O)NCc2ccccc2Cl)cc1)C1=CSCCO1 | 11.2 µM (active)
6 | CN(C)c1ccc(/C=N\Nc2ccc([N+](=O)[O-])cc2[N+](=O)[O-])cc1Cl | inactive
7 | CCOC(=O)c1c(C)[nH]c(C)c1S(=O)(=O)N1CCCC(C(=O)NCc2ccccc2Cl)C1 (stereo unspecified) | inactive
8 | CCOc1ccc(NC(=O)Nc2ccc(N(C)C(C)=O)cc2)cc1 | inactive
9 | COc1cccc(CC(=O)OCC(=O)NCc2ccc3c(c2)OCO3)c1 | inactive
10 | O=C(CC(=O)c1cccnc1)c1ccccc1 | inactive
11 | O=C(NCCCc1ccccc1)c1cc(COc2c(F)cccc2F)on1 | 12.6 µM (active)
12 | COc1ccc(-c2cc(C(F)(F)F)n3nc(-c4ccccc4)cc3n2)cc1OC | inactive
13 | Cc1ccc(N2CC(C(=O)Nc3ccc(N(C)C)cc3)CC2=O)cc1Cl (stereo unspecified) | inactive
14 | CN(C(=O)C1CCOC1)c1nnc(-c2cccnc2)s1 (stereo unspecified) | inactive
15 | Cc1ccccc1-n1c(C)cc(/C=C2\NC(=O)NC2=O)c1C | 10 µM (active)
16 | COc1ccc(-c2nc3ccccc3o2)cc1NC(=O)c1cc([N+](=O)[O-])ccc1N1CCOCC1 | inactive
17 | Cc1ccccc1Nc1nn2c(=O)c3ccc(C(=O)NCCc4ccc(Cl)cc4)cc3nc2s1 | inactive
18 | CC(C)CC(=O)NC(=S)NNC(=O)c1cccc([N+](=O)[O-])c1 | inactive
19 | O=C(c1ccc2c(c1)N(Cc1ccc(Cl)cc1)C(=O)c1ccccc1S2(=O)=O)N1CCCCC1 | inactive
20 | CCC(CC)c1nnc(NC(=O)C2CCN(C(=O)c3ccco3)CC2)s1 | inactive
21 | COCCN(C(=O)c1ccco1)c1nnc(-c2ccc(OC)cc2)s1 | 7.08 µM (active)
22 | CC(C)NC(=O)CSc1ccccc1C(=O)NCc1ccc2c(c1)OCO2 | inactive

Row | SMILES | Potency
23 | COc1cc(OC)c(C2C=C(C(=O)O)Nc3ncnn32)cc1OC (stereo unspecified) | inactive
24 | S=C(Nc1ccc(Br)cc1)NC1CCN(Cc2ccccc2)CC1 | inactive
25 | N#Cc1ccccc1NC(=O)c1cccc(COc2ccc(Cl)cc2Cl)c1 | inactive
26 | Cc1ccc(NC(=S)NC(NC(=O)Cc2cccc3ccccc23)C(Cl)(Cl)Cl)cc1 (stereo unspecified) | inactive
27 | CC(=O)Nc1ccc2nc(SCCOc3cc(C)cc(C)c3)sc2c1 | inactive
28 | CCc1ccccc1NC(=O)Cn1c(=O)n(-c2cccc(C)c2)c(=O)c2c1c1cc(OC)ccc1n2C | inactive
29 | CCCCCCCNc1ccc(/C=C/c2ccnc3ccccc23)cc1 | inactive
30 | Fc1ccc(COc2cccc(-c3n[nH]c(=S)o3)c2)cc1 | inactive
31 | Cc1cc(/C=C2/SC(=O)N(CC(=O)N3CCCC3)C2=O)ccc1N1CCOCC1 | inactive
32 | Cc1ccc(OCc2cc(C(=O)N(C)CCn3ccnc3C)no2)cc1C | inactive
33 | COc1cccc(NC(=O)CSc2nnc(-c3cccnc3)o2)c1 | inactive
34 | Cc1nn(C)cc1C(=O)NNC(=S)Nc1ccc(Cl)cc1 | inactive
35 | CCOc1ccc(NC(=O)Cn2c(=O)n(CCCC(=O)NCc3ccc4c(c3)OCO4)c(=O)c3ccccc32)cc1 | inactive
36 | O=C(NCCC1=CCCCC1)c1ccc(Cl)c([N+](=O)[O-])c1 | 7.94 µM (active)
37 | CCn1cc(C(=O)N2CCN(c3cc(C)ccc3C)CC2)c(=O)c2cc(S(=O)(=O)N(C)C3CCCCC3)ccc21 | inactive
38 | COc1ccccc1-c1c(C)nn2c(C)c(C(C)=O)cnc12 | inactive
39 | Cc1sc2ncn(CC(=O)N3CCN(c4ccc(F)cc4)CC3)c(=O)c2c1S(=O)(=O)N1CCN(c2ncccn2)CC1 | inactive
40 | COc1ccc(C(=O)Nc2ccc(F)cc2F)cc1 | 6.31 µM (active)
41 | O=C(COc1ccccc1F)OCc1cc(=O)n2nc(C3CCCCC3)sc2n1 | inactive
42 | COc1ccc(-c2cc(C(F)(F)F)nc(SCC(=O)N(C)Cc3ccccc3)n2)cc1OC | inactive
43 | O=C(Nc1ccccc1)c1ccc2c(c1)OCCCO2 | 12.6 µM (active)
44 | Cc1ccc(-c2nnc(SCc3ccccc3C)o2)cc1 | 11.2 µM (active)

Row | SMILES | Potency
45 | CCOc1cc(NC(=O)Nc2ccccc2)c(OCC)cc1NC(=O)CC | inactive
46 | COc1cc(CN2CCC(C(N)=O)CC2)ccc1OCc1ccccc1 | 11.2 µM (active)
47 | COc1ccc(Cl)cc1C(=O)Nc1ccc(N(C)C(C)=O)cc1 | inactive
48 | Cc1ccc2c(c1)c1c(c(=O)n(-c3ccccc3)c(=O)n1CC(=O)c1ccc(Cl)cc1)n2C | inactive
49 | CCCCn1nc(C(=O)N2CCc3ccccc32)c2ccccc2c1=O | inactive
50 | Cc1ccc(-c2cc(-c3coc4ccccc4c3=O)c3c(n2)-c2cc(Cl)ccc2OC3)cc1 | inactive
51 | COc1ccc(-n2ccnc(NCCc3ccc(Cl)cc3)c2=O)cc1OC | inactive
52 | O=C(NC1CCCCC1)c1ccc2c(c1)N(Cc1ccc(Cl)cc1)C(=O)c1ccccc1S2=O (stereo unspecified) | inactive
53 | O=C(/C=C/c1ccccc1)N1CCN(Cc2cc(=O)n3nc(-c4ccccc4F)sc3n2)CC1 | inactive
54 | O=C(Nc1cccc(Cl)c1N1CCOCC1)c1ccc2c(c1)OCCO2 | inactive
55 | COC(=O)[C@H](Cc1ccccc1)NC(=O)Nc1ccc(S(N)(=O)=O)cc1 | inactive
56 | O=C1Oc2ccccc2C(=O)/C1=C/c1ccccc1O | inactive
57 | CC1(C)C=Cc2c(ccc3c2OC[C@@H](c2ccc(O)cc2O)C3)O1 | 11.2 µM (active)
58 | OC(Cc1ccc2ccccc2n1)c1ccc(Cl)c(Cl)c1 (stereo unspecified) | inactive
59 | O=C(Cc1cccc2ccccc12)NNC(=O)Nc1ccc(Cl)cc1 | inactive
60 | CCc1c(C)sc(NC(=O)c2cccs2)c1C(N)=O | 3.55 µM (active)
61 | O=C(Nc1ccc2c(c1)OCCO2)C1CCCC1 | inactive
62 | CSc1ccc(CCNC(=O)c2cnn(-c3ccccc3)c2-n2cccc2)cc1 | inactive
63 | Cc1cccc(OCCSc2nc3ccccc3n2CC(=O)N2CCCCC2)c1C | inactive
64 | CCN(CC)C(=O)c1nc[nH]c1C(=O)N(C)Cc1ccccc1 | inactive
65 | COc1cccc(C(O)Cc2nc3ccccc3n2C)c1OC (stereo unspecified) | inactive
66 | CC(C)(C)c1ccc(CN2C(=O)c3ccccc3S2(=O)=O)cc1 | inactive

Row | SMILES | Potency
67 | COc1cc2nc(N3CCCN(C)CC3)nc(NC(C)C)c2cc1OC | inactive
68 | O=C(Nc1cccc(F)c1)NC1CCCCCCC1 | 3.55 µM (active)
69 | Nc1ncnc2nnsc12 | inactive
70 | O=C(Nc1ccccc1)c1ccc2c(c1)OCO2 | 10 µM (active)
71 | COc1ccc(/C=C/C(=O)Nc2ccc(C34CC5CC(CC(O)(C5)C3)C4)cc2)cc1OC | inactive
72 | Cc1cccc(C(=O)OC(C)CN2CCCC2)c1 (stereo unspecified) | inactive
73 | CN(C)c1ccc(C(CC(=O)O)C(=O)O)cc1 (stereo unspecified) | inactive
74 | CC(=O)Nc1cccc(-c2cnc3ccccc3n2)c1 | 3.98 µM (active)
75 | COc1ccc(CCn2c3c(c(=O)[nH]c2=S)CN(C(C)C)CN3)cc1OC | inactive
76 | CCOC(=O)CNc1nc(Cl)nc(Nc2ccccc2)n1 | 15.8 µM (active)
77 | COc1cc(OC)c(C(=O)Nc2ccc(N(C)C)cc2)cc1OC | 8.91 µM (active)
78 | COc1ccc(OCc2n[nH]c(=S)n2N)cc1 | inactive
79 | Cn1c(=O)c2c(nc(Oc3ccc(C#N)cc3)n2Cc2ccc(Cl)cc2Cl)n(C)c1=O | inactive
80 | COc1cc2nc(Cl)nc(NC3CC3)c2cc1OC | inactive
81 | C/C(=N\NC(=O)c1ccc2ccccc2c1)c1cccnc1 | 10 µM (active)
82 | CSc1ccc(CNC(=O)c2ccc(NC(=O)C3=CSCCO3)cc2)cc1 | inactive
83 | CCCCCn1c(=O)[nH]c2cc(C(=O)Nc3ccc(F)cc3)ccc2c1=O | inactive
84 | CN(C)CCCn1c(-c2ccc(Cl)cc2)csc1=Nc1ccccc1 | inactive
85 | CC(C)c1ccc(NC(=O)CN(C)S(=O)(=O)c2ccc3c(c2)c(=O)n(C)c(=O)n3C)cc1 | inactive
86 | C(=Nc1ccc(/C=C/c2ccnc3ccccc23)cc1)Nc1ccc(/C=C/c2ccnc3ccccc23)cc1 | inactive
87 | O=C(Nc1cccc2cccnc12)c1cccc2c(Br)cccc12 | inactive
88 | CCn1c2ccc(F)cc2c2nnc(SCCN3CCOCC3)nc21 | inactive

Row | SMILES | Potency
89 | COc1ccc(Nc2ncnc3sc(C)cc23)cc1 | 8.91 µM (active)
90 | CC(=O)c1ccc(NC(=S)NC(=O)CC(C)C)cc1 | 7.94 µM (active)
91 | CC(C)(C)C(=O)c1cnc(Nc2ccccc2)s1 | 4.47 µM (active)
92 | Cc1c(C(=O)NCCCc2ccccc2)cccc1[N+](=O)[O-] | inactive
93 | Cc1nc(NC(=O)C2CCCCC2)sc1C | 12.6 µM (active)
94 | C/C(=N\NC(=S)NC1CCCCC1)c1ccc(C)o1 | inactive
95 | CNC(=O)c1sc(Nc2ccc(OCc3ccccc3)cc2)nc1C | inactive
96 | CCN(CCCNC(=O)c1c(C)oc2ncn(CC(C)C)c(=O)c12)Cc1ccccc1 | inactive
97 | CC1(C)Cc2ccccc2-c2c[nH]c(=O)n21 | inactive
98 | Cc1[nH]c2ccccc2c1C(c1ccccc1)c1cccs1 (stereo unspecified) | inactive
99 | CN(Cc1ccccc1)c1ncnc2onc(-c3ccc(F)cc3)c12 | inactive
100 | CC(=O)C1=C(C)NC(=O)NC1c1ccc2c(c1)OCO2 (stereo unspecified) | inactive
101 | COc1cc(C(=O)Nc2ccc(-n3c(C)nc4ccccc4c3=O)cc2)cc(OC)c1OC | inactive
102 | CCCN(CCC)C(=O)C(Cc1ccccc1)NS(=O)(=O)c1ccc2c(c1)c(=O)n(C)c(=O)n2C (stereo unspecified) | inactive
103 | CCn1c(SCC(=O)Nc2sc(C)c(C)c2C#N)nnc1C1CC1 | inactive
104 | Oc1ccc(Cl)cc1C1C=C(c2ccc3c(c2)OCO3)NC(c2ccc(F)c(Br)c2)N1 (stereo unspecified) | inactive
105 | CCn1nnnc1SCC(=O)Nc1ccc(N(C)C)cc1 | inactive
106 | CCOC(=O)c1oc2ccc(S(=O)(=O)n3nc(-c4ccccc4OC)cc3N)cc2c1C | inactive
